The sample as a whole holds a higher share of hits than the screen did.
Pf Dd2 growth: blocks in vitro growth of P. falciparum Dd2; Potency, µM (top dose mostly 28.9 µM), inactives show at the highest dose activity, negative = inhibition, most hits filed as inhibitors; P. falciparum Dd2 growth, SYBR Green, 72 h; 120,000 tested, 4.3% active; active = well fitted inhibition curve with a large enough effect;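 note: plate controls were DMSO vehicle for no effect and reference drug for full effect; nearly all actives have a fitted effect of over 65% in size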
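Readout: SYBR Green fluorescence, 485 nm excitation, 535 nm emission, after ~16 h lysis at 37C. Before that, Dd2-infected red cells (2.5% hematocrit) grew 72 h with compound, 29 uM top final concentration.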
* = called active by the depositor; i = inactive; ! = a repeat was not active; [ ] = another dose, or the depositor's remark. Potency is the fitted concentration of half-maximal effect.

SMILES | Pf Dd2 growth
COc1ncccc1C(=O)N1Cc2cnn(Cc3ccc(F)cc3)c2C1 | -17%
CC1CCN(C(=O)c2c(NC(=O)c3ccccc3F)sc3c2CCC(C(C)(C)C)C3)CC1 (stereo not given) | 8.9µM*
COc1ccc(CCN2C(=O)c3[nH]nc(-c4ccccc4O)c3C2c2cccc(OC)c2)cc1 (stereo not given) | 10µM*
Cc1ccc(-c2c(C)n3c4c(=O)n(C)c(=O)n(C)c4nc3n2-c2cccc(O)c2)cc1 | 10µM*
CC(C)CN1C(=O)c2cccn2CC1CNC(=O)c1cccn1C (stereo not given) | -3%
COc1ccc(CCC(=O)NCC(=O)N2CCCCCNC(=O)CC2c2ccccc2)cc1 (stereo not given) | i
Cc1ccc(NC(=O)C2CCN(C(=O)c3nnn4c3COC(c3ccc(C)cc3)C4)CC2)cc1 (stereo not given) | i
CCN(Cc1ccncc1)C(=O)c1cc(-c2cnn(CC)c2)nc2cc(C)ccc12 | -26%
Cc1cccc(C(=O)Nc2ccc(-c3nnc4n3CCCC4)cc2)c1 | -10%
CN(Cc1nc(C2CC2)no1)C(=O)c1cc(Cn2ccc3ccccc32)[nH]n1 | -3%
Cc1ccc2c(CN3CCN(c4ccc(Cl)cc4)CC3)cc(=O)oc2c1 | -9%
CC(C)(C)OC(=O)N1CCC(c2c(C(=O)N3CCN(C(=O)c4ccco4)CC3)cnn2-c2ccc(Cl)cc2)CC1 | 104%[5.79 µM]
COCCN1CCC(C(=O)N2Cc3cnc(CC(C)C)nc3C2)CC1 | -18%
COc1ccc(-c2nccn3cc(C(=O)NCc4cccnc4)nc23)cc1 | -6%
COc1ccc(CNC(=O)c2cc3n(n2)CC(c2ccc4c(c2)OCO4)OC3)cc1 (stereo not given) | -11%
COc1ccc(-c2nc(C(C)C)nc3c2CCN(C(=O)C2CC2)CC3)cc1 | i
CCC(=O)N1CCc2cc(Br)cc(S(=O)(=O)NCCc3cccc(C)c3)c21 | -17%
CCOc1ccc(CCNC(=O)CCc2c(C)nc3c(c(C)nn3-c3ccc(C)c(C)c3)c2C)cc1 | 3%
CCCNC(=O)C1COC2(CCN(C(=O)C3CCC3)CC2)N1C(=O)c1ccc(OC)cc1 (stereo not given) | -16%
COc1ccc(C(=O)NCCn2c(C)cnc2C2CC2)cn1 | i
Cc1ccccc1OCCn1c(=N)n(C(C)C)c2ccccc21 | 5.6µM*
CN1CCN(S(=O)(=O)c2cccc(C(=O)N3C[C@@H]4CCN[C@@H]4C3)c2)CC1 | 1%
CCc1cccc(C)c1NC(=O)Cn1c(N(C)Cc2ccccc2)nc(C)cc1=O | 11µM*
Cc1cc(Cl)ccc1NS(=O)(=O)c1ccc2c(c1)CCN2S(C)(=O)=O | 0%
COc1ccc(-c2cc(N3CCCC(NC(=O)c4cccn4C)C3)n[nH]2)cc1 (stereo not given) | -4%
SMILES | Pf Dd2 growth
Cc1ccc(CNC(=O)N(C)C2CCc3nn(CC4CC4)c(=O)n3CC2)cc1 (stereo not given) | -14%
O=C1NC2(CN(Cc3cccnc3)C2)Oc2ccccc21 | -10%[44.1 µM]
COc1ccc(OC)c(NC(=O)c2c(NCc3cccs3)sc3c2CCCCC3)c1 | 8.9µM*
O=C(NCC1CCN(c2cc(-c3ccccc3)[nH]n2)CC1)c1ccc[nH]c1=O | -28%
CN(C)CCNC(=O)C[C@@H]1CCNC[C@@H]1Cc1cc(-c2ccc(C(C)(C)C)cc2)on1 | i
c1cncc(-c2nc(-c3ccc(OC4CNC4)cc3)no2)c1 | 5µM*
Cc1ccc(-n2ncc(C(=O)NCCCN3CCN(C)CC3)c2C2CCN(C(=O)OC(C)(C)C)CC2)c(C)c1 | i
Cc1csc(NC(=O)c2ccc3c(c2)OCCN(CCC(F)(F)F)C3)n1 | -20%[44.1 µM]
Cc1ccc2c(c1)nc1n2[C@@H](CNC(=O)c2ccc(C#N)cc2)COC1 | i
COCCNc1ncnc2onc(-c3ccc(F)cc3)c12 | -11%
CC(C)C(=O)N1CCC2(CC1)OC(=O)N(Cc1ncccn1)C2(C)c1ccccc1 (stereo not given) | i
c1ccc(-c2cn3c(n2)CO[C@@H](CNCc2cccs2)C3)cc1 | i
CCc1ccc(NC(=O)[C@H](CSCc2ccccc2)N2Cc3ccccc3C2=O)cc1 | i
Cc1cc(N2CCCCC2)nc2ccc(NC(=O)CCC(=O)N3CCN(c4cccc(Cl)c4)CC3)cc12 | 11µM*
COc1ccc(S(=O)(=O)N2CCC(c3nnc(-c4ccccc4C)o3)CC2)c(OC)c1 | -12%
O=C(C1CCC1)N1CCC2(CCN(Cc3ccccc3F)CC2)C(CO)C1 (stereo not given) | -23%
CCCCN(C)CCCNC(=O)c1ccc2nc(N3CCCCC3)sc2c1 | 8.9µM*
CC(=O)N1CC2(CCCN2Cc2cccc(C(N)=O)c2)Cc2ccccc21 (stereo not given) | -5%
COc1ccc(-c2nc3n(n2)C(c2ccccc2F)C(C(=O)Nc2cccnc2)=C(C)N3)cc1OC (stereo not given) | 10µM*
COc1ccc(C(=O)NC2CCN(c3cc(-c4ccc(Cl)cc4)[nH]n3)C2)c(OC)c1 (stereo not given) | 5µM*
COc1ccc(-c2noc(-c3cccn3CC(=O)N3CCN(c4ccccc4F)CC3)n2)cc1F | 2.5µM*
Cc1ccc(-n2ncc(C(=O)NCc3ccc4c(c3)OCO4)c2C2CCN(C(=O)OC(C)(C)C)CC2)cc1C | -13%
COc1ccccc1-c1ccc(CN2CCCC(c3nc4ccc(F)cc4c(=O)[nH]3)C2)cc1 (stereo not given) | 8.9µM*!
CO[C@@](C(=O)N1CCOC[C@H]1c1ncc(-c2ccccc2)[nH]1)(c1ccccc1)C(F)(F)F | i
CCOCCN1C(=O)COC[C@@H]1[C@H](O)c1ccc(NC(=O)C2CCCCC2)cc1 | -23%[44.1 µM]
SMILES | Pf Dd2 growth
COCCN1C(=O)CO[C@H]2CN(C3CCN(C(C)=O)CC3)C[C@H]21 | -11%[44.1 µM]
CCc1nc(CN(C)C(=O)C2C3C(=O)N(c4ccc(F)cc4)C[C@@]34C=C[C@@H]2O4)no1 (stereo not given in full) | -14%
O=C(Nc1cccc(C(F)(F)F)c1)c1cc2nc(-c3ccco3)cc(C(F)(F)Cl)n2n1 | 15%
O=C(NCc1ccc(F)cc1)C1CCc2nnc(C3CCN(C(=O)c4ccc(Cl)cc4Cl)CC3)n21 (stereo not given) | 53%
O=C1COCCN1c1cc(-c2cnc3[nH]ccc3c2)cn2cncc12 | 4%[44.1 µM]
CN(C)CCC(=O)N1Cc2ccccc2CC2(CCCN(CC3CCOCC3)C2)C1 (stereo not given) | -10%
C=CCNc1nc(C)nc2c1CCN(C(=O)CNS(C)(=O)=O)CC2 | -11%
CCOc1ccc(C(=O)NCC(c2ccc3c(c2)OCO3)N2CCN(c3ccc(F)cc3)CC2)cc1 (stereo not given) | 11µM*
O=C1CC(c2ccccc2)N(C(=O)CNC(=O)c2ccoc2)CCCCCCN1 (stereo not given) | -25%
COc1ccccc1C(=O)N1CCC2(C1)C(=O)N(C)c1ccccc12 (stereo not given) | i
Cc1nn2c(c1-c1ccccc1Oc1ccccc1)N(C(=O)Cc1ccc3c(c1)OCO3)CCC2 | -9%
CS(=O)(=O)c1ccc(-c2cnc([C@@H]3COCCN3C3CCNCC3)[nH]2)cc1 | -1%[44.1 µM]
O=C1NCCCCCN(C(=O)CCCc2ccccc2)[C@H]2CCCC[C@@H]12 | -25%
Cc1ccc(N2CCC(N)C2=O)cc1C (stereo not given) | i
Cc1noc(-c2ccc(OC3CN(C(=O)NC4CCCCC4)C3)cc2)n1 | 50%[5.79 µM]
COc1ccc(C(=O)N[C@H]2CC[C@]3(C)CC[C@@H]4[C@H](OC(=O)[C@H]4C)[C@H]3[C@@H]2C)cc1 | -4%[44.1 µM]
CN(C)C(=O)c1n[nH]c2c1CN(C(=O)CCc1ccccc1)CC2 | -22%
O=C(CCC[C@@H]1[C@H]2CCCN3CCC[C@@H](CN1C(=O)Nc1ccccc1)[C@@H]23)Nc1ccccc1 | -19%
COc1ccc(OC)c(NC(=O)CC2CCCN(c3cnn(C)c(=O)c3)C2)c1 (stereo not given) | -8%
COc1ccc(CN[C@@H]2CCC[C@@H](C(=O)N3CCN(C)CC3)CC(=O)N(C)C2)cc1 | 16%[44.1 µM]
Cc1ccc(NC(=O)Cn2c(=O)n(Cc3ccco3)c(=O)c3ccccc32)c(C)c1 | -2%

Compound activity: PubChem BioAssay, National Center for Advancing Translational Sciences (NCATS)
